Experimental findings from PubChem BioAssay are described below.

Unmarked numbers belong to inactive results. For some of these results: Measured potencies and affinities stand elsewhere. Active and inactive are the calls of the source. Unless noted, no rule for the calls is given here.

Assay [1] in a line: antimalarial activity against Dd2 strain (AID 2302;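 active = growth inhibition above 50% at the single 2 µM test dose, taken to imply half-maximal potency below 2 µM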;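 also: 0% = DMSO untreated growth and 100% = chloroquine plus artemisinin killed control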). The conditions noted are these: P. falciparum Dd2 in RBCs, LDH growth readout, 72 h; at 2 µM; stronger effect = higher value.
A short description of assay [2]: HepG2 cytotoxicity, primary screen, cytotoxicity control for P. falciparum antimalarial project, cell-based, ATP luminescence (AID 2303;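 active = inhibition above 50%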;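 also: 0% = DMSO wells and 100% = digitonin-killed cells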). The note with it: HepG2 viability, 24-48 h, at 10 µM, stronger effect = higher value.
Assay [3] deals with L-lactate dehydrogenase (Plasmodium falciparum (isolate CDC / Honduras)) (UniProt Q27743). Kind of assay: PfLDH activity inhibition – cell lysate, 3D7 strain, counter-screen for P. falciparum growth inhibition project (AID 2304).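 Also: 0% = vehicle and 100% = reference inhibitor.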 The conditions noted are these: P. falciparum 3D7 crude extract, LDH APAD/NBT absorbance; at 2 µM; stronger effect = higher value. In general terms: The purpose of a counterscreen is to sort out artefacts and off-target activity.

Assay [4] can be described thus: inhibition of 3D7 malaria parasite growth – strain 3D7 (AID 2306).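 Also: 0% = DMSO wells and 100% = chloroquine plus artemisinin control wells.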 The conditions noted are these: P. falciparum 3D7 erythrocytic growth, LDH absorbance, 72 h; at 2 µM; stronger effect = higher value.
Assay [5] concerns the target Calcium-dependent protein kinase 1 (Plasmodium falciparum (isolate 3D7)) (UniProt P62344). As to the kind of experiment: PfCDPK1 kinase inhibitors, biochemical, TCAMS library (AID 1159585; cut-off not given, nearly all actives have IC50 up to about 0.98 µM;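 also: inhibitors leave more ATP so luminescence rises with inhibition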). The note with it: recombinant PfCDPK1, Kinase-Glo ATP depletion luminescence. On the technique in general: Kinase-Glo reads ATP consumption through a luciferase reaction.
Assay [6] has as its target Plasmodium falciparum protein kinase 6 (PK6, PF3D7_1337100) (UniProt Q8IDW1). Kind of assay: PfPK6 kinase inhibitors, biochemical, TCAMS library (AID 1159586). The conditions noted are these: recombinant PfPK6, Kinase-Glo ATP depletion luminescence.
In assay [7] the target is Protein kinase 7 (PK7), Plasmodium falciparum 3D7 (PF3D7_0213400) (UniProt Q7YTF7). As to the kind of experiment: inhibition of Plasmodium PK7 catalytic activity – biochemical, TCAMS antimalarial set, Kinase-Glo luminescence (AID 1159587). The note with it: recombinant PfPK7, Kinase-Glo ATP depletion luminescence.
Assay [8] addresses Calcium-dependent protein kinase 4 (Plasmodium falciparum (isolate 3D7)) (UniProt Q8IBS5). Kind of assay: PfCDPK4 kinase inhibitors, biochemical, TCAMS library (AID 1159588; cut-off not given, nearly all actives have IC50 up to about 0.91 µM). The conditions noted are these: recombinant PfCDPK4, Kinase-Glo ATP depletion luminescence.

Protein kinase 7 (PK7), Plasmodium falciparum 3D7 (PF3D7_0213400), sequence (Q7YTF7 1-343): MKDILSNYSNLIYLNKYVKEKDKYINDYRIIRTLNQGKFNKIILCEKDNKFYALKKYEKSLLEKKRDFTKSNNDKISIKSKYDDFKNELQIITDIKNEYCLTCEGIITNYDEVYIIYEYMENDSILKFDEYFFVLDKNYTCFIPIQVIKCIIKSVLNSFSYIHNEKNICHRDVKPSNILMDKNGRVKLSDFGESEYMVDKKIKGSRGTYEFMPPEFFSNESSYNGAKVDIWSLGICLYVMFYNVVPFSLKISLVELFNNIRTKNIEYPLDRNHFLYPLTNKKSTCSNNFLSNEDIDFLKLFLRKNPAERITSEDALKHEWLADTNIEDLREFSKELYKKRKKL
Calcium-dependent protein kinase 1 (Plasmodium falciparum (isolate 3D7)), sequence (P62344 whole entry, looked up): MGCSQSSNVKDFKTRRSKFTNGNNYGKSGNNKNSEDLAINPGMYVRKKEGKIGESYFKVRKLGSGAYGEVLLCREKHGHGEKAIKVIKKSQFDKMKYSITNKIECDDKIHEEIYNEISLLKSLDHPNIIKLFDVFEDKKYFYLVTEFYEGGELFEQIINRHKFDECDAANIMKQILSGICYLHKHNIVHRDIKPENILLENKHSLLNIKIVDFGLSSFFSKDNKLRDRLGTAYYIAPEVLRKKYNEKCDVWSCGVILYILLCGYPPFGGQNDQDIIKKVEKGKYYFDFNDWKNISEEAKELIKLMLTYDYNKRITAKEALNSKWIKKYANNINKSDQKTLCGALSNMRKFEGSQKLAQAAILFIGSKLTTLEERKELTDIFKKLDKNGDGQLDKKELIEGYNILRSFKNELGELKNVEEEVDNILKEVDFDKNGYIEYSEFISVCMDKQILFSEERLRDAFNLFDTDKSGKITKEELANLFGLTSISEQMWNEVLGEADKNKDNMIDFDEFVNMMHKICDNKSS
Plasmodium falciparum protein kinase 6 (PK6, PF3D7_1337100), sequence (Q8IDW1 1-305): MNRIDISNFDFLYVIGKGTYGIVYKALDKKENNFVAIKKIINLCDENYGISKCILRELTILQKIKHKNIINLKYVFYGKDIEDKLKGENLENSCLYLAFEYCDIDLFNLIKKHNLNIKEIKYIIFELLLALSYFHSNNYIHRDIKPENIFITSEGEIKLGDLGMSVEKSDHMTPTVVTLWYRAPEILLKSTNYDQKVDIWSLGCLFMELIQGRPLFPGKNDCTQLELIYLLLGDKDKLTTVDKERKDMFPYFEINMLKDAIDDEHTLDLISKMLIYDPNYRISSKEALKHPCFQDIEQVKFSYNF
L-lactate dehydrogenase (Plasmodium falciparum (isolate CDC / Honduras)), sequence (Q27743 whole entry, looked up): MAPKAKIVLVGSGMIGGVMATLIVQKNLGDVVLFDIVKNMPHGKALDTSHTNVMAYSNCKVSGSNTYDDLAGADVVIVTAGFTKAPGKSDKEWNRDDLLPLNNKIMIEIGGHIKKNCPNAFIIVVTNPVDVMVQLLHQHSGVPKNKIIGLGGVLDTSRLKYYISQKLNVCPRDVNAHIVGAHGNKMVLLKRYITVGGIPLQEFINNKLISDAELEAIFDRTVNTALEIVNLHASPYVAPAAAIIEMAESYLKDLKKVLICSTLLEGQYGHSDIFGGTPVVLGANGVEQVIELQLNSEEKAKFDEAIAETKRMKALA
Calcium-dependent protein kinase 4 (Plasmodium falciparum (isolate 3D7)), sequence (Q8IBS5 whole entry, looked up): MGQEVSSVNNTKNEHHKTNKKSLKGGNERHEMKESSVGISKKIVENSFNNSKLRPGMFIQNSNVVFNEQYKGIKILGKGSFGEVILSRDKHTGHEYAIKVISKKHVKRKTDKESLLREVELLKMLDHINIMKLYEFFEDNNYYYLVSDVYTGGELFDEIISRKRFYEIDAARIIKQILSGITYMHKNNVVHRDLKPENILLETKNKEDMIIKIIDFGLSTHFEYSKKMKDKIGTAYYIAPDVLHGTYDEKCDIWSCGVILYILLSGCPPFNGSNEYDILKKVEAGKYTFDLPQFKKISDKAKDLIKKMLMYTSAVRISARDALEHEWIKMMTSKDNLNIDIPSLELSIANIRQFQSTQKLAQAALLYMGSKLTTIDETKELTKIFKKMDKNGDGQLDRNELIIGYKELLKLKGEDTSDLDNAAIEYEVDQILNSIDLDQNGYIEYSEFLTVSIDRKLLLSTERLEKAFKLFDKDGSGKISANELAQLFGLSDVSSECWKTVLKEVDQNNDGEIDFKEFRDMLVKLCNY

As usually defined, the inhibition is the relative decrease from the control value, in per cent. With `CCc1c(C(=O)NC2CCC(N3CCC(c4ccccc4OC)CC3)CC2)[nH]c2ccc(OC)cc12` (stereo not given), the growth inhibition in assay [1] is 99% (active); in assay [4], 101% (active). Also, the inhibition in assay [2] is 43%; in assay [3], -5%. In addition, the result in assay [5], in assay [6], in assay [7] and in assay [8] was inactive.
In the case of `Cc1cc(N[C@@H](CC(C)C)C(=O)NCc2cccs2)nc(NCCc2cccs2)n1`, the growth inhibition in assay [1] is 13%; in assay [4] it was 92% (active). Moreover, the figures for the inhibition in assay [2] and in assay [3] were -3% and -4%, respectively. Besides, the outcome in assay [5], in assay [6], in assay [7] and in assay [8] was inactive.
Regarding `CN1CCN(c2cc3c(cc2Br)CCN3C(=O)Nc2ccc(-c3cnc4ccccc4c3)cc2)CC1`, the growth inhibition was 79% (active) in assay [1] and 99% (active) in assay [4]. Besides, the inhibition in assay [2] was 100% (active); in assay [3] it was 3%. Also, the result in assay [5], in assay [6], in assay [7] and in assay [8] was inactive.
In the case of `COC(=O)c1cc(/C(C)=N/Nc2nc3ccccc3[nH]2)ccc1O`, the growth inhibition in assay [1] is 75% (active); in assay [4], 101% (active). Moreover, the values for the inhibition in assay [2] and in assay [3] were 9% and -1%, respectively. The result in assay [5], in assay [6], in assay [7] and in assay [8] was inactive.
For `COc1ccccc1CNc1nc(Nc2ccccc2C)nc2ccccc12`, the growth inhibition in assay [1] was 67% (active); in assay [4], 101% (active). Further, the inhibition in assay [2] is 24%; in assay [3], -1%. Moreover, the result in assay [5], in assay [6], in assay [7] and in assay [8] was inactive.
`Cc1cccc2[nH]c(-c3ccc(-c4cccc(NC(=O)Nc5ccc(Cl)c(Cl)c5)c4)s3)nc12`: the figures for the growth inhibition in assay [1] and in assay [4] were 36% and 101% (active), respectively. The inhibition in assay [2] was 46%; in assay [3] it was -1%. For the same compound, the outcome in assay [5], in assay [6], in assay [7] and in assay [8] was inactive.
For the compound `CC1CN(Cc2ccccc2)CCN1c1ccc(NC(=O)c2ccc(F)cc2)cc1` (stereo not given), the growth inhibition is 89% (active) in assay [1] and 87% (active) in assay [4]. Moreover, the inhibition in assay [2] was -6%; in assay [3], -5%. Besides, the outcome in assay [5], in assay [6], in assay [7] and in assay [8] was inactive.
As for `Cc1cccc2[nH]c(-c3ccc(-c4cccc(C(=O)NCCc5cn(C)cn5)c4)s3)nc12`, the growth inhibition in assay [1] is 17%; in assay [4] it was 92% (active). In addition, the inhibition was 27% in assay [2] and -7% in assay [3]. Besides, the result in assay [5], in assay [6], in assay [7] and in assay [8] was inactive.
`Cc1c(C(=O)N2CCCC(C(F)(F)F)C2)sc2cccc(F)c12` (stereo not given): the results for the growth inhibition in assay [1] and in assay [4] were 89% (active) and 99% (active), respectively. For the same compound, the inhibition is -4% in assay [2] and 1% in assay [3]. The outcome in assay [5], in assay [6], in assay [7] and in assay [8] was inactive.
On to `NC(N)=NN=C1C=Cc2cccc3cccc1c23`, for which the growth inhibition is 49% in assay [1] and 100% (active) in assay [4]. The inhibition in assay [2] was 9%; in assay [3] it was 1%. Also, the result in assay [5], in assay [6], in assay [7] and in assay [8] was inactive.
Turning to `CO/C(=C\C=C\c1cc2cc(Cl)c(Cl)cc2[nH]1)C(=O)NCCCN1CCCC[C@H]1C`, the growth inhibition in assay [1] is 91% (active); in assay [4] it was 100% (active). The inhibition is 41% in assay [2] and 3% in assay [3]. For the same compound, the outcome in assay [5], in assay [6], in assay [7] and in assay [8] was inactive.
On to `CS(=O)(=O)N1CC2(CCN(CCC(NC(=O)NCc3ccccc3Cl)c3ccc(Cl)c(Cl)c3)CC2)c2ccccc21` (stereo not given), for which the growth inhibition in assay [1] was 98% (active); in assay [4], 85% (active). Moreover, the inhibition is 12% in assay [2] and -7% in assay [3]. Also, the outcome in assay [5], in assay [6], in assay [7] and in assay [8] was inactive.
In the case of `CC(=O)c1c(C)[nH]c(C(=O)Nc2ccc(-c3nc4ccc(C)cc4s3)cc2)c1C`, the growth inhibition in assay [1] is 40%; in assay [4], 92% (active). Further, the inhibition in assay [2] is 11%; in assay [3], -2%. In addition, the result in assay [5], in assay [6], in assay [7] and in assay [8] was inactive.
For `COc1cc(NC(=O)c2sc(-c3ccc(Cl)cc3)cc2NC(=O)N2CCCC2)ccc1OCCN1CCCC1`, the growth inhibition was 61% (active) in assay [1] and 101% (active) in assay [4]. Moreover, the inhibition in assay [2] is 22%; in assay [3] it was 0%. The outcome in assay [5], in assay [6], in assay [7] and in assay [8] was inactive.
Consider `O=C(Cn1c(CCc2cccc(F)c2F)nc(=O)c2cccnc21)N(Cc1ccc(-c2ccc(C(F)(F)F)cc2)cc1)C1CCN(C2CCSCC2)CC1`, for which the growth inhibition was 63% (active) in assay [1] and 101% (active) in assay [4]. The inhibition in assay [2] is 49%; in assay [3], 3%. For the same compound, the outcome in assay [5], in assay [6], in assay [7] and in assay [8] was inactive.
Turning to `CCCCCCNC(=O)C1Cc2c([nH]c3ccccc23)C2(CCN(CCc3ccccc3)CC2)N1` (stereo not given), the growth inhibition is 34% in assay [1] and 96% (active) in assay [4]. In addition, the inhibition in assay [2] is 41%; in assay [3], 4%. Besides, the result in assay [5], in assay [6], in assay [7] and in assay [8] was inactive.
For the compound `FC(F)(F)c1ccc2nccc(NN=Cc3cccc(Cl)c3)c2c1`, the growth inhibition in assay [1] was 2%; in assay [4] it was 97% (active). For the same compound, the figures for the inhibition in assay [2] and in assay [3] were -3% and -8%, respectively. The result in assay [5], in assay [6], in assay [7] and in assay [8] was inactive.
Regarding `CC(=O)N(C)C1CCN(Cc2cccc(-c3ccc(-c4nc5ccc(C(F)(F)F)cc5[nH]4)cc3)c2)C1` (stereo not given), the growth inhibition in assay [1] was 94% (active); in assay [4], 100% (active). Moreover, the values for the inhibition in assay [2] and in assay [3] were 31% and 3%, respectively. The result in assay [5], in assay [6], in assay [7] and in assay [8] was inactive.
For the compound `COc1cc(C2=NN(S(=O)(=O)c3c(Cl)cc(Cl)cc3Cl)CCCC2)ccc1Cl`, the values for the growth inhibition in assay [1] and in assay [4] were 97% (active) and 98% (active), respectively. For the same compound, the results for the inhibition in assay [2] and in assay [3] were 3% and -1%, respectively. Further, the result in assay [5], in assay [6], in assay [7] and in assay [8] was inactive.
Consider `Nc1nc(N)c2c(Oc3cccc4ccccc34)cccc2n1`, for which the results for the growth inhibition in assay [1] and in assay [4] were 10% and 96% (active), respectively. The inhibition is 42% in assay [2] and 6% in assay [3]. The outcome in assay [5], in assay [6], in assay [7] and in assay [8] was inactive.
